An excerpt weighted towards active compounds, which were near 0.98% of everything screened.
Keap1-Nrf2 PPI = inhibitors of human Keap1-Nrf2 protein-protein interaction; 0.15% of 340,000 active; Q14145; inhibition, % at 9.4 µM; Keap1 Kelch-Nrf2 peptide fluorescence polarization, 1536-well; in the data active = inhibition above about 12%;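 note: human Keap1 Kelch domain with fluorescein labeled Nrf2 9mer peptide probe; 0% = neutral control wells and 100% = peptide positive control; higher means more block of Keap1 binding to Nrf2 peptide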
Cardiac RTF inh = cardiac RTF calcium desensitization. P19429+P45379. IANBD-labeled cardiac RTF, Ca2+ fluorescence. inhibition, % at 7.15 µM. 0.12% of 340,000 active;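 active = inhibition above the mean inhibition of all tested compounds plus 3 SD, cut at about 17% in these data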;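 note: assay run at fixed EC70 calcium of 1.6 mM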
cardiac RTF act = cardiac RTF calcium sensitization. P19429+P45379. activation, % at 7.2 µM. IANBD-labeled TnC RTF fluorescence at EC20 calcium; 0% EC20 calcium, 100% full calcium. 0.24% of 340,000 active;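 active = activation above the mean over all tested compounds plus 3 SD, cut at about 30% in these data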;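 note: rise in fluorescence read as greater calcium sensitivity of cardiac thin filaments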
C-LANA FP = inhibitors of KSHV LANA C-terminal domain DNA binding | MBP-C-LANA/FAM-LBS DNA binding, fluorescence polarization | inhibition, % at 9 µM | 0.078% of 340,000 active | AID 504423;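 active = highest replicate inhibition at or above 60% at 9 µM, even if other replicates fall short; inactive = all replicates below 60% inhibition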;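 note: 0% = neutral control wells and 100% = 4 µM acridine orange control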
LANA-H2A inh = blocks KSHV LANA binding to histone H2A/H2B | Q9QR71 | cell-free LANA-H2A/H2B peptide, fluorescence polarization | inhibition, % (test concentration not listed) | 0.6% of 320,000 active | AID 2629; in the data active = inhibition mostly above about 10%, no sharp cut-off; inactive = mostly below about 6.7%
RTF inh confirm = cardiac RTF calcium sensitivity inhibition, confirmation | shares compounds with Cardiac RTF inh | reconstituted cardiac thin filaments, calcium sensitivity fluorescence | inhibition, % at 7.15 µM | 8% of 360 active | AID 504635; in the data active = inhibition above about 18%
Keap1 TSA = binders of human Keap1 Kelch domain; shares compounds with Keap1-Nrf2 PPI; Keap1 Kelch thermal shift, delta Tm; stronger effect = higher value; max delta Tm, degrees C; 8% of 400 active; AID 651823; in the data active = max delta Tm above about 0.48 degrees C
* = called active by the depositor; i = inactive; . = no result shown; ! = a repeat was not active.

SMILES	Keap1-Nrf2 PPI	Cardiac RTF inh	cardiac RTF act	C-LANA FP	LANA-H2A inh	others
CCOC(=O)CC(SP1(=S)OCC2(CC=CCC2)CO1)C(=O)OCC (configuration not stated)	2.6	-2.2	-8.1	2.9	.
O=C(O)CCCc1ccc(N(CCCl)CCCl)cc1	-2.6	-0.8	-0.4	-4.9	-2.7
CCN1C(=O)NC(=O)/C(=C\c2cn(CC(=O)N3CCCCC3)c3ccccc23)C1=O	20.6*	-3.3	2.3	36.6	2.5	Keap1 TSA=-0.11
Nc1ccc2nonc2c1[N+](=O)[O-]	52.2*	-130.6	102.2*	80.3*	28.6*	Keap1 TSA=-0.08
CC(=NCCCn1ccnc1)c1c(O)n(C)c(=O)n(C)c1=O	-1.3	-2.0	-0.8	0.9	-5.8
C[n+]1c(-c2ccccc2)c2cc(N)ccc2c2ccc(N)cc21	7.3	-4.8	-0.7	20.9	12.6
O=c1cc(C(F)(F)F)c2cc3c4c(c2o1)CCCN4CCC3	13.6*	i	544.9*	19.3	4.5	Keap1 TSA=-0.05
Fc1ccc(C(OCCN2CCCC2)c2ccc(Br)cc2)cc1 (configuration not stated)	0.2	-6.7	8.3	0.3	12.5*
COc1ccc(-n2c(O)c(/C=C3\C=Nc4ccc(Br)cc43)c(=O)[nH]c2=O)cc1	4.2	-12.0	-0.2	31.3	13.0*
Cc1c(C(=O)N2CCC3(CC2)OCCO3)sc2ncnc(N3CCc4ccccc4C3)c12	-2.9	-37.0	0.8	-1.3	-2.5
c1ccc(CCCN2CCN(CCOC(c3ccccc3)c3ccccc3)CC2)cc1	-5.3	-13.9	0.1	0.1	1.6
COC(=O)C1=C(c2c(C)noc2C)C[C@@H]2CC[C@H]1N2C(=O)NCCOc1ccc(OC)cc1	-3.5	3.7	-0.5	3.7	1.3
N#CC(C#N)=Cc1ccc(-c2ccccc2F)o1	-2.7	-36.2	36.5*	2.3	-2.7
CN1C(=O)C(=Cc2ccc(N3CCOCC3)o2)C(=O)N(C)C1=O	-64.6	-83.7	71.6*	-19.3	-50.4
CN1C(=O)C(=Cc2ccc(N3CCCCCC3)o2)C(=O)N(C)C1=S	-9.9	-14.7	58.0*	-2.1	0.2
C/C=C/c1ccc2c(c1)OCO2	2.3	-2.1	0.6	-1.3	11.2*
COc1cccc2c1C(=O)c1c(O)c3c(c(O)c1C2=O)CC(O)(C(C)=NO)CC3OC1CC(N)C(O)C(C)O1 (configuration not stated)	5.2	-205.6	166.2*	114.1*	.
Nc1ccc2ccc3cccc[n+]3c2c1	138.0*	i	742.6*	152.5*	35.9*
COc1ccc(C2=CC(c3ccc(OC)c(OC)c3)c3c(c4ccccc4oc3=O)O2)cc1OC (configuration not stated)	-11.0	-3.0	-2.2	1.4	1.3
CC[C@H](OC(C)=O)C(C[C@H](C)N(C)C)(c1ccccc1)c1ccccc1	3.0	-2.2	-1.8	-0.6	.
CCOP(=S)(OCC)SCSP(=S)(OCC)OCC	-3.5	7.3	-1.7	-1.2	.
Cc1cc2c(C(F)(F)F)cc(=O)oc2c2c1NCCC2	8.3	-105.2	63.1*	1.9	-1.6
O=[N+]([O-])c1ccc(N2CC2)c([N+](=O)[O-])c1	-4.0	-4.0	5.3	-0.6	.
Fc1ccc(C(OCCN2CCCC2)c2ccc(F)cc2)cc1	-2.0	-12.8	2.5	-0.9	0.9
Cc1ccc(Sc2ccc(C=C3C(=O)N(C)C(=O)N(C)C3=O)o2)cc1	-8.9	-39.0	8.9	-1.0	-0.7
SMILES	Keap1-Nrf2 PPI	Cardiac RTF inh	cardiac RTF act	C-LANA FP	LANA-H2A inh	others
COC(=O)C1=C(c2ccc(C(C)=O)cc2)C[C@@H]2CC[C@H]1N2C(=O)NC(C)C	-2.8	-20.9	-0.3	0.0	2.1
Nc1c(Br)cc([N+](=O)[O-])cc1[N+](=O)[O-]	2.1	1.4	-3.6	-0.4	25.6*
CCc1ccc(-n2c(O)c(C(C)=O)c(=O)[nH]c2=O)cc1 (tested in a mixture with another compound)	-5.0	-1.6	7.0	1.3	-4.0
Fc1ccc(C(OCCN2CCN(CCCc3ccccc3)CC2)c2ccc(F)cc2)cc1	0.5	17.1*	-2.7	2.2	-1.9	RTF inh confirm=-1.9
O=C1NC(=S)SC1=Cc1ccc(N(CCCl)CCCl)cc1	-46.0	-75.8	94.3*	-22.9	.
CN(C)[C@@H]1C(=O)C(C(N)=O)=C(O)[C@@]2(O)C(=O)C3=C(O)c4c(O)cccc4[C@@](C)(O)C3[C@H](O)C12 (some centres not stated)	-7.0	20.5*!	10.5	72.3*!	1.3	RTF inh confirm=-4.8
CCOC(=O)C1CCN(C(C)C(=O)c2c(C)[nH]c3cc(C)ccc23)CC1 (configuration not stated)	1.4	-4.8	0.9	6.7	1.0
